Test results taken from the supplement of paper PMC6555819.

Legend:
Assay in all cases: PBM binding z-score (relative to random genomic background probes); higher = stronger binding; sequences stand for … in GC…GCGATTGACAGCGTAGAATGAAGG
[1] = system: RARb homodimer (NR concentration 270 nM)
Method in brief: (§1)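 Ligand-free nuclear receptor dimers were applied to custom Agilent 4×180K protein-binding microarrays whose double-stranded probes carried direct-repeat seeds, single-nucleotide variants, half-site ablations and random human genomic background sequences in 34-nt variable regions. Incubation lasted 1 h. Binding z-scores were computed against the random background probes from regression-normalized fluorescence.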

[2] = system: RARg:RXRa (NR concentration 270 nM, RXRa partner concentration 90 nM)
Method in brief: as §1

[3] = system: RARg homodimer (NR concentration 270 nM)
Method in brief: as §1

[4] = system: RXRa DBDmut IVT, anti-RXR (DBD mutation: RXRa K156A/R161A, NR concentration 90 nM)
Method in brief: as §1

[5] = system: RXRa homodimer (NR concentration 180 nM)
Method in brief: as §1

[6] = system: THRa:RXRa (NR concentration 90 nM, RXRa partner concentration 90 nM)
Method in brief: as §1

[7] = system: THRa homodimer (NR concentration 90 nM)
Method in brief: as §1

[8] = system: VDR homodimer (NR concentration 270 nM)
Method in brief: as §1

| Sequence | PBM binding z-score [1] | PBM binding z-score [2] | PBM binding z-score [3] | PBM binding z-score [4] | PBM binding z-score [5] | PBM binding z-score [6] | PBM binding z-score [7] | PBM binding z-score [8] |
| --- | --- | --- | --- | --- | --- | --- | --- | --- |
| TTACCAAGGTGAAAGGTCGCTGATGCACGCCTTG | 2.77 | 4.17 | 2.3 | 0.982 | 5.52 | 3.19 | 0.725 | 0.555 |
| GCGTGTAGATCAAGGTTAAGAAAGACTAAGCTAA | 0.225 | 0.354 | 0.289 | -0.253 | 0.772 | 1.54 | -0.256 | -0.286 |
| TCATATAGGTAAATACTAGGTGAAAGTCCGATCT | 0.493 | 0.573 | 0.709 | 1.89 | 1 | 1.49 | 0.718 | 0.521 |
| TTCCCAAGGTGAAAGGTCGTTGATGCACGCCTTG | 3.14 | 4.25 | 2.13 | 0.532 | 5.91 | 3.6 | 1.4 | 1.52 |
| GCTCCTAGGTCAGGTTGGTCAGCTAACGGGTACG | 3.18 | 2.91 | 3.46 | 0.888 | 1.47 | 2.27 | 1.22 | 0.591 |
| CGTCAAAGTTCATCTAAGGTAACGTAAAGCACGC | 4.35 | 5.77 | 6.43 | 5.14 | 4.66 | 5.26 | 2.52 | 5.45 |
| CCTACTGGGCCAAAGGTCATTGATTCCAATGCTC | 4.66 | 5.94 | 4.86 | 1.43 | 7.21 | 3.33 | 0.631 | 2.09 |
| TCTTGTAGATCAAAGGTTAAGAGAGCCGAAGCCT | 1.45 | 1.84 | 0.766 | 0.28 | 3.32 | 1.18 | -0.582 | -0.415 |
| TCTGACAGGTGAAGGTAACTCAGGTACGCAGTCG | 0.819 | 0.644 | 0.639 | 0.827 | 0.901 | 1.5 | 0.158 | 0.222 |
| TGTATTAGTTGATTAGGGCAACCGAAACAGCGGA | 0.715 | 0.692 | 0.807 | -0.317 | -0.0234 | 0.551 | 0.64 | 0.784 |
| ATGGAAAGGTCGAGGTGAGTATAGAGAAAGGGAA | 3.16 | 4.21 | 4.21 | 0.469 | 4.53 | 3.15 | 1.47 | 0.902 |
| TCTACAGGGTCAAAGGCCAGAGTACGAATGTCGA | 3.2 | 5.47 | 5 | 3.16 | 6.72 | 3.48 | 0.454 | 2.55 |
| GCTAGCAGGCCATGTGGGTCACTCAATGACGGGC | 1.65 | 0.945 | 1.05 | -0.752 | 0.909 | 0.759 | -0.59 | 0.0438 |
| CCTTACGGGTCACTCCAGGTTATAGGATCGGAGT | 3.21 | 4.55 | 4.56 | 1.45 | 4.79 | 4.95 | 0.641 | 1.51 |
| TGAATGAGTTTATAAGATCAGGGAACGTTGCAAA | -0.48 | 0.181 | 0.344 | 3 | 0.0895 | 0.0488 | -0.207 | 2.37 |
| AGAATGAGGTTACCAAGGATCAGGGAAACGCTTG | 1.02 | 1.94 | 1.65 | 0.704 | 2.62 | 2.94 | 1.1 | 0.508 |
| AGAATGAGGTTATTAAGAGCAGGGAATTGCGGTC | 1.16 | 1.1 | 0.698 | 2.01 | 1.48 | 2.14 | 0.798 | 1.21 |
| ATCGAAAGGTCGGGGTGAGTATAGAGAAAGGGAA | 2.88 | 3.7 | 3.63 | 1.78 | 3.77 | 3.06 | 1.35 | 1.52 |
| CCTTACGGGTCACTCCAGGTTTTAGCATCGGAGT | 2.77 | 4.49 | 4.02 | 1.79 | 4.23 | 4.31 | 0.0902 | 1.74 |
| ACTTACGGGTCAACGAGGTTTTAGCACGCGTATA | 3.37 | 5.26 | 4.9 | 2.16 | 5.5 | 3.46 | 0.678 | 1.84 |
| ATATGTAGGGTACATCCGGGTCATTCAGGCTATG | 2.84 | 2.44 | 1.86 | 2.66 | 2.64 | 3.83 | 2.45 | 5.83 |
| TATACAGGGTCAAAGGCCACAGTACGAATGTCGA | 3.85 | 6.13 | 5.62 | 3.08 | 7.97 | 3.53 | 1.28 | 3.15 |
| ACTAGCAGGCCAAGGGTCACCCAAGATTAGTCCG | 3.96 | 4.79 | 4.32 | 0.27 | 4.91 | 3 | 0.576 | 0.895 |
| TGAATGAGCTTATAAGATCAGGGAACGTTGCAAA | -1.21 | -0.305 | -0.288 | -1.2 | -0.211 | -0.371 | -1.18 | -0.577 |
| CCATACGGGTCACTGACAGGTTATAGCATTTGGA | 3.06 | 5.82 | 4.78 | 1.24 | 5.32 | 2.84 | -0.0458 | 1.3 |
| CGACCTAGGTCAAGGACAGTGAATCTCCGCACGC | 3.02 | 4.65 | 4.69 | 1.82 | 3.41 | 3.39 | 2.25 | 0.294 |

| Sequence | PBM binding z-score [1] | PBM binding z-score [2] | PBM binding z-score [3] | PBM binding z-score [4] | PBM binding z-score [5] | PBM binding z-score [6] | PBM binding z-score [7] | PBM binding z-score [8] |
| --- | --- | --- | --- | --- | --- | --- | --- | --- |
| TCTCGGAGGACACGCAAGGTCAGAGCTCGACATC | 3.96 | 3.16 | 3.84 | 1.23 | 2.01 | 4.25 | 2.64 | 1.06 |
| TCTAGTTGGTCAAAGCTCACACACTCGAAATGCG | 0.587 | 0.584 | 0.77 | 1.37 | 0.769 | 0.0893 | 0.269 | 0.0543 |
| TCGAGTAGGTTAGGGGCATTCGGAATGGCGTCGA | 0.742 | 0.5 | -0.0301 | 0.0579 | 0.52 | 0.777 | 0.132 | 0.956 |
| CCAACTAGGTCAAGAGGTCAAAGTCCGCTTCCCG | 5.51 | 8.12 | 7.31 | 2.99 | 8.12 | 4.24 | 2.47 | 4.94 |
| GGAACGAGGGCAAAGTTGATAGGATCTGTCGACG | 1.32 | 2.19 | 1.89 | 2.92 | 2.12 | 1.36 | -0.0299 | 1.34 |
| CCTACTGGGCCAAAAAGGTCTTTGATGCCGATAA | 0.452 | -0.217 | -0.013 | -0.428 | -0.121 | -0.113 | -0.671 | -0.382 |
| ATCTCTCGGTAAAGTTCAGTGAAAGATCGATAGA | 2.62 | 2.19 | 2.56 | 1.17 | 1.06 | 0.717 | 0.426 | 2.27 |
| CGTCCAAGGTCAAGGTCAGTGCAAGAGACTCGAA | 5.45 | 6.95 | 7.95 | 3.52 | 6.56 | 4.21 | 3.91 | 3.18 |
| TCTAGTTGGTCAAAGGTCACAGACTCGAAATGCG | 5.18 | 7.34 | 6.39 | 1.36 | 8.58 | 4.16 | 1.98 | 2.22 |
| CGTCCAAGGTCAGAGACGTCAGTGAATGCCGAGT | 3.39 | 4.24 | 4.6 | 2.62 | 3.33 | 3.24 | 1.49 | 1.24 |
| TAGCCTAGGTCAGATCGGGCCAGTATCCGCTATA | 2.26 | 2.39 | 3.37 | -0.366 | 1.35 | 4 | 0.15 | -0.329 |
| TAGACTAGGTCAGATCGGGCCAGTATACGCTATA | 1.99 | 2.46 | 3.56 | -0.416 | 1.24 | 3.92 | -0.175 | -0.33 |
| CCATACGGGTCACTCCAGGTTATAGCATCGGAGT | 2.96 | 4.24 | 3.85 | 0.942 | 4.03 | 5.15 | 0.591 | 1.76 |
| TAGCCTCGGTCATGGGCCAGTATACCACGCGAAC | 1.72 | 1.72 | 2.42 | -1.4 | 0.378 | 0.05 | -0.217 | -0.408 |
| CCTATTAGTTGACCATAAGGGCAACGGAAGCTCG | 1.92 | 1.29 | 0.865 | 0.278 | 0.632 | 1.84 | 1.47 | 0.902 |
| CCGTCTGGGGCATAAGGTTACCATAAGCCAGCCC | 1.92 | 1.86 | 1.18 | -0.715 | 1.23 | 2.17 | 1.31 | 0.173 |
| TCTCGGACGACACGAAGGTCAGAGCTTTCCAGAG | 3.12 | 2.49 | 2.65 | 0.495 | 2 | 1.53 | 0.0855 | 0.189 |
| GCTTACGGGTCAAAGGTTATAGGATGAATAGAAT | 3.6 | 6.89 | 4.67 | 2.7 | 9.57 | 3.78 | 0.0155 | 1.65 |
| GCTGCTAGGTCAACTGATGATCAGCTAAAGCTCG | 3.3 | 4.46 | 5.15 | 1.46 | 2.75 | 2.85 | 0.808 | -0.0271 |
| TCTTATAGATCAGCAGGTTAAGAAAGCTGGCCAA | -0.092 | 0.0544 | -0.0955 | 0.704 | 0.376 | 0.0186 | -0.656 | -0.144 |
| CCGAGTAGGTTGTGGGGCATTCAGGCAACGGTGA | 0.739 | -0.398 | -0.497 | -0.201 | -0.326 | 0.119 | 0.578 | 0.435 |
| ATACTAAGGTGATCGTGAGGTCGTTGATACTAAC | 1.76 | 2.89 | 1.27 | 1.35 | 2.06 | 3.7 | 3.46 | 3.43 |
| CCACGGAGGACAACAGGAGGTCAGAGCTGCCAGA | 3.72 | 3.61 | 3.45 | 0.466 | 2.08 | 2.8 | 1.28 | 1.48 |
| TGTTGTAGATCAGCAGGTTAAGAAAGCTGGCCAA | -0.378 | -0.266 | -0.294 | -1.38 | -0.118 | -0.32 | -1.04 | -0.583 |
| CCTATAAGTTGACCATAAGGGCAACCGAAGCTCG | 2.31 | 2.2 | 1.31 | 0.769 | 0.942 | 2.44 | 1.2 | 1.32 |
| GCTAGCAGGCCACTTGGGTCACTCAATGACGGGC | 2.08 | 1.11 | 1.41 | -0.454 | 0.892 | 1.67 | 0.36 | 0.24 |
